High-throughput results deposited in PubChem BioAssay by several laboratories.
APP 5UTR inh: inhibitors of APP translation via 5'UTR reporter, primary screen, APP 5'UTR luciferase, SH-SY5Y cells; inhibition, % at 2 µM; 190,000 tested, 0.82% active; SH-SY5Y APP 5'UTR-luciferase reporter, luminescence;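 active = inhibition above a set limit, derived from the sample mean plus 3 SD, cut at about 45% in these data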
KLF5 inhibitor: KLF5 expression inhibitors, primary screen, DLD-1 cells, luminescence. DLD-1 KLF5 promoter-luciferase reporter. inhibition, % at 5 µM. 290,000 tested, 0.23% active;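 active = inhibition above a per-plate limit of that plate's mean compound inhibition plus 3 SD, cut at about 60% in these data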;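 note: higher means less KLF5 promoter-driven luciferase light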
aSyn UTR inh: MLPCN primary screen, SNCA 5' untranslated region; alpha-synuclein 5'UTR reporter, inhibitor activity; inhibition, % (tested at 7.5 µM); 300,000 tested, 0.82% active; AID 1813, 2009; in the data active = inhibition above about 60%;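 note: H4 neuroglioblastoma cells stably carrying SNCA 5'UTR luciferase fusion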
Ba/F3 V617F tox: reduced viability of JAK2V617F-dependent Ba/F3 cells, primary screen, JAK2V617F inhibitor project, cell-based, Ba/F3 EpoR-JAK2V617F, luminescence | 220,000 tested, 1.1% active | ATP luminescence | AID 1446, 2008 | inhibition, % at 5.6 µM;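 active = inhibition above the campaign mean plus 3 SD over all tested compounds, cut at about 24% in these data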;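 note: cytokine-independent growth of Ba/F3 cells driven by EpoR plus mutant JAK2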
IEC-6 tox-1: cytotoxicity in IEC-6 intestinal epithelial cells, primary screen, cytotoxicity control for KLF5 inhibitor project, cell-based, luminescence; IEC-6 cytotoxicity, luminescence viability; inhibition, % at 5 µM; 290,000 tested, 0.78% active
BaF3 parental: parental Ba/F3 cell viability inhibition, counter-screen for JAK2V617F inhibitor project, murine pro-B, CellTiter-Glo luminescence; CellTiter-Glo ATP luminescence; inhibition, % at 5.6 µM; AID 1486, 2009; 220,000 tested, 1.1% active;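 active = inhibition above a per-campaign cutoff, the mean inhibition of all tested compounds plus 3 SD, cut at about 27% in these data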
KLF5 inh confirm: KLF5 expression inhibitors, confirmation, DLD-1 cells, luminescence; shares compounds with KLF5 inhibitor; DLD-1 KLF5 promoter firefly luciferase reporter; inhibition, % at 4 µM; 610 tested, 79% active; AID 1834, 2009;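 active = inhibition above a set limit taken from the earlier primary screen, cut at about 63% in these data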
IEC-6 tox-2: cytotoxicity in rat IEC-6 cells, cytotoxicity control for KLF5 inhibitor project, cell-based, luminescence, triplicate | shares compounds with KLF5 inhibitor | IEC-6 rat intestinal cells, viability luminescence | inhibition, % at 4 µM | 610 tested, 56% active; in the data active = inhibition above about 23%;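 note: cells exposed to compounds for 48 hours before viability read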
IEC-6 tox confirm: cytotoxic compounds in IEC-6 epithelial cells, confirmation, cytotoxicity control, cell-based, luminescence | shares compounds with IEC-6 tox-1 | 1,900 tested, 63% active | inhibition, % at 5 µM | IEC-6 rat intestinal epithelial viability
Numbers stand for hits; - = inactive; . = not tested or not shown. Rows were chosen to be rich in hits. Some 2.2% of all compounds tested hit in one or more screens of this group. Cut-off read from the data, not from the text of the source, unless noted: active = inhibition above about 22%; inactive = the rest.

SMILES	APP 5UTR inh	KLF5 inhibitor	aSyn UTR inh	Ba/F3 V617F tox	IEC-6 tox-1	BaF3 parental	KLF5 inh confirm	IEC-6 tox-2	IEC-6 tox confirm
Cc1cc2nc(-c3ccc[nH]c3=O)[nH]c2cc1C	.	83	77	.	40	.	-	-	33
COc1cccc(/C=N/Nc2ccnc(=O)[nH]2)c1O	.	81	-	.	97	.	-	-	24
CC12CCC(=O)N1C(C(=O)Nc1nnc(SCc3ccccc3F)s1)CS2 (stereo unspecified)	.	-	-	.	-	.	.	.	.
O=C(Nc1nc2cc3c(cc2s1)OCCO3)c1ccco1	.	86.3	65.6	.	22.8	.	81.4	-	-
CCOC(=O)c1[nH]c(C)c(C(=O)Nc2cc(Cl)ccc2C)c1C	95.4	71.8	-	73.6	82.0	73.2	67.7	61.2	63.1
Cc1nc(N)nc(N)c1/C=C/C(C)(C)c1ccc(Cl)cc1	70	83	125	98	86	103	84	76	77
CSc1ncc(C(=O)Nc2ccc(Br)cn2)c(C)n1	.	-	-	.	-	.	.	.	.
CSc1nc(N(C)NC(=O)c2ccc(F)cc2)c2ccccc2n1	95	79	77	72	78	73	78	61	.
CCCCc1nnc(NC(=O)CSCc2cc(=O)n3cc(C)sc3n2)s1	.	-	-	.	-	.	.	.	.
C[C@@H](C(=O)NCCc1ccccc1)N1C(=O)N2CCc3c([nH]c4ccccc34)[C@@]2(C)C1=O	.	-	-	.	-	.	.	.	.
Cc1cc(C)c(C(=O)CSc2nc3ccccc3c(=O)[nH]2)cc1C	-	-	-	-	71.0	-	.	.	51.6
C=CCn1c(COc2ccc(F)cc2)nnc1SCC(=O)NC1CCS(=O)(=O)C1 (stereo unspecified)	.	.	-	.	.	.	.	.	.
Cc1ccc(C(=O)O/N=C(\N)c2ccccn2)c(C)c1	.	108	106	.	-	.	104	-	.
O=C(c1ccco1)N1CCN(C(=O)N2c3ccccc3Sc3ccccc32)CC1	93	80	81	85	91	82	85	55	60
Cc1ccccc1NC(=O)NC1(C(=O)N2CCC(C(N)=O)CC2)CCCCC1	.	-	-	.	-	.	.	.	.
COc1ccc(N(C)C(=O)C2CCCN2S(=O)(=O)c2cccc3nsnc23)c(OC)c1 (stereo unspecified)	.	-	-	.	-	.	.	.	.
COc1ccc(CCNc2nnc(Sc3nnnn3-c3ccccc3)s2)cc1OC	93.9	65.0	119.6	93.4	92.6	96.3	80.5	70.4	77.0
CCC(=O)N(C1=C(NC)C(=O)c2ccccc2C1=O)C(C)C	-	76	-	100	-	102	-	-	.
C=CS(=O)(=O)c1ccc(Oc2ccc(S(=O)(=O)C=C)cc2)cc1	90	77	-	84	76	68	-	38	.
O=C(CN1C(=O)c2ccccc2S1(=O)=O)c1ccc2c(c1)OCCCO2	.	101	114	-	-	-	108	-	.
COc1ccc(/C=N/NC(=O)c2c(C)nc3ccc(Br)cn23)cc1OC	.	-	-	-	-	-	.	.	.
COc1cc2c(c(OC)c1OC)-c1ccc(NC(=O)c3ccccc3)c(=O)cc1[C@@H](NC(C)=O)CC2	.	77	-	.	87	.	64	49	49
COc1nc2c(c(-c3cc(Br)cs3)c1C#N)Cc1ccccc1-2	.	-	-	-	-	-	.	.	.
CCOC(=O)c1cc[nH]c1CC(=O)NC	.	-	-	-	-	-	.	.	.
